Measurements as given in PubChem BioAssay.
A number with no mark means an inactive call. The source made the active and inactive calls. Rule as the data show it, unless noted: active = inhibition above about 25%; inactive = the rest.

What was measured:
[1] = biological target: Nuclear receptor coactivator 3 (Homo sapiens) (UniProt Q9Y6Q9); assay: NCOA3 GAL4-fusion reporter inhibition – cell-based, luminescence, quadruplicate, confirmation (AID 588792;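 active = mean inhibition over 43.08%, the solvent-only control mean plus 3 SD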;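 also: 0% = DMSO treated cells and 100% = gossypol at 36 µM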); details: HEK293 GAL4-SRC3 luciferase reporter, at 3.6 µM, stronger effect = higher value
[2] = test system: transactivating tegument protein VP16 (Human herpesvirus 1), Gal4-VP16 luciferase reporter; assay: repression of VP16-driven luciferase reporter – cell-based, luminescence, high throughput, counter-screen for SRC3 inhibitor project (AID 588794; in the data active = inhibition above about 30%); details: mammalian cells, at 3.6 µM, stronger effect = higher value
[3] = biological target: Nuclear receptor coactivator 1 (Homo sapiens) (UniProt Q15788); assay: NCOA1 GAL4-fusion reporter inhibition – cell-based, luminescence, quadruplicate, confirmation (AID 588820;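 active = mean inhibition above 46.68%, the untreated control wells mean plus 3 SD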;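 also: 0% = DMSO wells and 100% = gossypol 36 µM treated wells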); details: HEK293 GAL4-SRC1 luciferase reporter, at 3.6 µM, stronger effect = higher value
[4] = repression of VP16-driven luciferase reporter – cell-based, luminescence, high throughput, counter-screen for SRC1 inhibitor project (AID 588824); details: cell-based VP16 transactivation luciferase luminescence; at 3.6 µM; stronger effect = higher value

Sequence of Nuclear receptor coactivator 1 (Homo sapiens) (Q15788 whole entry, looked up, the tested form may be a part): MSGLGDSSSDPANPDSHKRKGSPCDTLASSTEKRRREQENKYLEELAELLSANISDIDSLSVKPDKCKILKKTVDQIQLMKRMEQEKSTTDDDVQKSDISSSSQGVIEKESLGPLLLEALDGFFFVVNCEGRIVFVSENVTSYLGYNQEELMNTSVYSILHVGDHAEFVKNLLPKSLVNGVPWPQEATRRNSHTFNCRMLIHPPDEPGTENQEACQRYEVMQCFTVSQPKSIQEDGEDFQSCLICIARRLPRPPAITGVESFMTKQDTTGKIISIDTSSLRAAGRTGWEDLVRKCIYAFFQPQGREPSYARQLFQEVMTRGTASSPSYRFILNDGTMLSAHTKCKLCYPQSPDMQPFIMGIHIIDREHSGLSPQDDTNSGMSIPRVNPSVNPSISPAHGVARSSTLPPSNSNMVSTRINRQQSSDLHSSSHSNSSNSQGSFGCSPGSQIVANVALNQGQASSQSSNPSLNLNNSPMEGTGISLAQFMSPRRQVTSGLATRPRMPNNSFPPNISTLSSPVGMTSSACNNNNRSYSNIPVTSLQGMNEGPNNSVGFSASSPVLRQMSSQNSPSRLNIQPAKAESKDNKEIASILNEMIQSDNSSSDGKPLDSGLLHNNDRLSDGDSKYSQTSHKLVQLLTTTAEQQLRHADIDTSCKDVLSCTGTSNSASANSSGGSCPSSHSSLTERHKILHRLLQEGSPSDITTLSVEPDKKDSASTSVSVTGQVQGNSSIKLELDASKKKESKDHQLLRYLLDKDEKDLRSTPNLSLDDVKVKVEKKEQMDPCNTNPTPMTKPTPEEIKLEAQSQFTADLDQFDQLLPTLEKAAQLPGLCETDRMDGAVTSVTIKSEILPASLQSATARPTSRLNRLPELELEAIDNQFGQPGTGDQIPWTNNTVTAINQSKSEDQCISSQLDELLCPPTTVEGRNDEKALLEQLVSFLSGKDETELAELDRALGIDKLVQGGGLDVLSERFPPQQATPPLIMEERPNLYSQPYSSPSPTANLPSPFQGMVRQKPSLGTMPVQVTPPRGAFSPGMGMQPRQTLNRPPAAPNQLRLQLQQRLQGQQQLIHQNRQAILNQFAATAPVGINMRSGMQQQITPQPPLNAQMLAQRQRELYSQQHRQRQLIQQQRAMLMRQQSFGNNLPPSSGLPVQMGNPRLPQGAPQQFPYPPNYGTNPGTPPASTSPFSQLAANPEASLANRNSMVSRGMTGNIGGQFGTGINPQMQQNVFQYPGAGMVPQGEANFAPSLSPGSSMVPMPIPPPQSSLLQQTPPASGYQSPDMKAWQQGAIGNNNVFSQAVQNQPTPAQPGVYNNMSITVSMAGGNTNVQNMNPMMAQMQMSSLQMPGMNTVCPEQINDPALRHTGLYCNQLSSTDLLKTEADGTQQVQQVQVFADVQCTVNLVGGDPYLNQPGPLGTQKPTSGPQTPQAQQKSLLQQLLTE
Sequence of Nuclear receptor coactivator 3 (Homo sapiens) (Q9Y6Q9 whole entry, looked up, the tested form may be a part): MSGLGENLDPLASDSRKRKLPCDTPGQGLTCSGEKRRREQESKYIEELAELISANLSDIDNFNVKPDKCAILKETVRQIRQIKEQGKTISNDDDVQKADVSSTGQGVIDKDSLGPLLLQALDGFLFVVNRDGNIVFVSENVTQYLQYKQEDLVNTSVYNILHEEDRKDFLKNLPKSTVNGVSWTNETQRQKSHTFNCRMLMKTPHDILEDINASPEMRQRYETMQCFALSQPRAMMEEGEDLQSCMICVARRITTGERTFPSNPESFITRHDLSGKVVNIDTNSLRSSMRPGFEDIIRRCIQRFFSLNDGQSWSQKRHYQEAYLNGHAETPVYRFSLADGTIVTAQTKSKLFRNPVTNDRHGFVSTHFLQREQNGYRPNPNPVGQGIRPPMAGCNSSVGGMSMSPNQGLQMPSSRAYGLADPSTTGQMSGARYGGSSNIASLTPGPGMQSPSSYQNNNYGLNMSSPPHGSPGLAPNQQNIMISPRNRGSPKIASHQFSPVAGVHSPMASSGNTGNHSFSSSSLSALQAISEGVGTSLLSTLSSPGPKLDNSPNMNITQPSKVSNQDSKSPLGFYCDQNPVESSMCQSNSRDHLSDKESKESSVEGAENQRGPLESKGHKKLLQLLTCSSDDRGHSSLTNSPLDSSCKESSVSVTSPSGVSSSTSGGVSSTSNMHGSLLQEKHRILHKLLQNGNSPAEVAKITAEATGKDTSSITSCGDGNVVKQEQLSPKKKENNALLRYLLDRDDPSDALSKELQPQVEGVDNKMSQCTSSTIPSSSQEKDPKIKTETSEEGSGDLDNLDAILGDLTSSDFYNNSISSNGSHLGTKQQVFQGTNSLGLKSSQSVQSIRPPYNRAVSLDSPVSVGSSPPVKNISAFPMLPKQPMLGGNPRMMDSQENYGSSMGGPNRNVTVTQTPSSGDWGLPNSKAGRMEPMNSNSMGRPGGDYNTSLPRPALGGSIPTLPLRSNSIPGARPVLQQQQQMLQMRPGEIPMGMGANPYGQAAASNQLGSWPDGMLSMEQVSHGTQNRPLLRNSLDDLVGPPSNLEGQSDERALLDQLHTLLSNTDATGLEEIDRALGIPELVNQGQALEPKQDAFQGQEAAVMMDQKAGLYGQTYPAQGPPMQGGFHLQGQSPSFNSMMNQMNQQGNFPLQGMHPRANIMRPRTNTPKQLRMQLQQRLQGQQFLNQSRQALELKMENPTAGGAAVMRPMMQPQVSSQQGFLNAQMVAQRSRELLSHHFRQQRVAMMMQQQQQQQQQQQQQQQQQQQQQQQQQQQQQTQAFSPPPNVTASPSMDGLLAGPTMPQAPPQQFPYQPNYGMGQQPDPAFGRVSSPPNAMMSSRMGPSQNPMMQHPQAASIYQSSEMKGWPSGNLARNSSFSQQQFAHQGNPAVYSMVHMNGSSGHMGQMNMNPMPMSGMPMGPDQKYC

Structure (SMILES)	inhibition [1]	inhibition [2]	inhibition [3]	inhibition [4]
O=C(Nc1nc(-c2ccc(S(=O)(=O)N3CCCC3)cc2)cs1)C1COc2ccccc2O1 (centres undefined)	7.31%	-0.16%	-8.23%	-2.78%
COC1C(OC(=O)/C=C/C=C/C=C/C=C/C(=O)O)CCC2(CO2)C1C1(C)OC1CC=C(C)C (centres undefined) (tested in a mixture with another compound)	17.6%	20.7%	9.4%	20.7%
CN(CC1CCCO1)S(=O)(=O)c1ccc(C(=O)Nc2nc3cc4c(cc3s2)OCO4)cc1 (centres undefined)	14.7%	39.8% (active)	0.14%	39.8% (active)
COc1ccc(-c2cn[nH]c2C)cc1OC	21.1%	10.4%	12.1%	10.7%
COc1ccc(C(C(=O)NC2CCCCC2)N(C(=O)CCl)c2ccc(C)cc2)cc1 (centres undefined)	71.8% (active)	52.9% (active)	35.7%	49.2% (active)
CN(C)CCCN1C(=O)c2cccc3c([N+](=O)[O-])ccc(c23)C1=O	17.8%	5.35%	-9.62%	0.85%
CC(C)(C)OC(=O)NCC(=O)Oc1cc2oc(=O)cc(-c3ccccc3)c2cc1Cl	21.9%	15.7%	21.3%	15.3%
Cc1[nH]ccc2cc3nc4ccccc4c3cc12	13.9%	36.2% (active)	31.7%	39.4% (active)
O=C(c1ccncc1)N(Cc1cc2ccccc2[nH]c1=O)C1CCCCC1	40.7%	23.2%	42.2%	23.1%
CC(=O)c1c(C)n(-c2ccccc2)c2ccc(O)cc12	50.6% (active)	41.6% (active)	44.7%	37.9% (active)
CC1=C(C(=O)OCc2ccc3c(c2)OCO3)C(c2ccccc2)NC(=O)N1 (centres undefined)	78.7% (active)	59.2% (active)	68.9% (active)	61.8% (active)
Cn1c(C(=O)O)c(CC(=O)Nc2ccc3c(c2)OCCO3)c2ccccc21	19.4%	3.77%	-17.2%	-7.4%
CC(C)c1ccc(-c2nnn(CCC(=O)O)n2)cc1	52.2% (active)	46.8% (active)	41.3%	37.5% (active)
COc1ccc(-c2coc3c(C(=O)Nc4cc(OC)c(OC)c(OC)c4)cccc23)c(C)c1	19.8%	29.8% (active)	0.16%	31.8% (active)
CC(C)(C)NC(=O)C(c1ccncc1)N(Cc1cccs1)C(=O)Cn1nnc(-c2ccc(F)cc2)n1 (centres undefined)	59.4% (active)	35% (active)	43%	29.1% (active)
Cc1cccc(C)c1-c1ccc(CN2C(CC(C)C)C(=O)N(Cc3cn(CC4CCCCC4)nn3)CCS2(=O)=O)cc1 (centres undefined)	21.1%	21.2%	24.4%	22.6%
Cc1cc(C)c2c(N)c3ccccc3nc2n1	15.2%	54.6% (active)	3.44%	53.4% (active)
NC(=O)C(C(=O)/C=C/c1ccc(Cl)cc1)=C1SCCS1	29.4%	36.6% (active)	30.9%	33.8% (active)
COc1ccc(-n2cc(-c3ccccc3)[n+]3c2CCCCC3)cc1	24.8%	22%	16.8%	27.7% (active)
C/C(=N\NC(=O)c1nnn(-c2nonc2N)c1-c1ccccc1)c1ccccc1O	49.2% (active)	44.6% (active)	60.8% (active)	40.6% (active)
Oc1ccc(C=NNc2ccccn2)c(O)c1	76% (active)	-12.1%	14.7%	-1.88%
